Experimental findings from PubChem BioAssay (NCATS) are described below.

Records with an inconclusive call do not appear. Active and inactive are the calls of the source. Unless noted, the call rests on the fitted dose curve; in most records, active means well fitted inhibition curve with a large enough effect; inconclusive means small, poorly fitted or top-dose-only effect; inactive means flat fitted curve, though single readings scatter.

Experiment [1] in a line: qHTS for identification of novel therapeutic agents for treatment of microphthalmiaassociated transcription factor (MiT) renal cell carcinoma (RCC) (AID 1963991). The note with it: CellTiter-Glo, 48 h, stronger effect = lower value. The essentials: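 Three TFE3-fusion RCC lines (UOK109, UOK124, UOK145), 500 cells/well in complete medium, were treated with MIPE 4.0 compounds for 48 hours at 37 C. Viability was by CellTiter-Glo luminescence, normalized to DMSO (100%) and empty wells (0%); curves fitted over 11 concentrations.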

Experiment [2] can be described thus: qHTS drug screen for cell cycle checkpoint inhibitors in PARPi-resistant BRCA-mutant ovarian cancer cell lines. (AID 1963452; calls by dose curve). Particulars: PEO1/OlaR viability, CellTiter-Glo luminescence, 96 h, stronger effect = lower value. The essentials:
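PEO1, PEO4 and PEO1/OlaR ovarian cancer cells, 600 per well, exposed 96 h at 37C to a dilution series. Viability read by CellTiter-Glo luminescence, normalized to DMSO and empty wells; activity summarized as Z-AUC.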

Experiment [3] is described as follows: qHTS profiling for inhibitors of Plasmodium falciparum proliferation (AID 504749). Further: potency means the concentration at half of the fitted maximal effect.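 On activity, negative = inhibition: 0% = DMSO vehicle and full inhibition = artemisinin control.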 On all read-outs here: nearly all actives have a fitted effect of over 60% in size. Particulars: P. falciparum in erythrocytes, SYBR Green DNA, 72 h; for activity, negative = inhibition: at 28.7 µM (top of the series). The essentials:
(§1)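 Quantitative HTS: compounds pinned into medium, infected erythrocytes added (0.3% parasitemia, 2.5% hematocrit), 72 h culture at 37 C under 5% CO2. Saponin/Triton lysis with SYBR Green I, overnight RT, then fluorescence read.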
(In general: In qHTS, concentration-response curves come from the screen itself.)

The next experiment has as its system AA1029. The experiment is described as above. Particulars: P. falciparum in erythrocytes, SYBR Green DNA, 72 h; series mostly up to 28.7 µM. The essentials:
as §1

The next experiment deals with AS120. The experiment is described as above. The note with it: P. falciparum in erythrocytes, SYBR Green DNA, 72 h; series mostly up to 28.7 µM. The essentials:
as §1

For another experiment, the system named is ATS189. The experiment is described as above. Particulars: P. falciparum in erythrocytes, SYBR Green DNA, 72 h; series mostly up to 28.7 µM. The method, boiled down: as §1
A further experiment has as its system ATS95. Described as above. The note with it: P. falciparum in erythrocytes, SYBR Green DNA, 72 h; series mostly up to 28.7 µM. The essentials: as §1
The test system of a further experiment is C2A. The description is as above. Particulars: P. falciparum in erythrocytes, SYBR Green DNA, 72 h; series mostly up to 28.7 µM. The method, boiled down:
as §1

A further experiment relates to CP185. Described as above. The note with it: P. falciparum in erythrocytes, SYBR Green DNA, 72 h; series mostly up to 28.7 µM. The method, boiled down:
as §1

The subject of the next experiment is CP192. The experiment is described as above. Particulars: P. falciparum in erythrocytes, SYBR Green DNA, 72 h; series mostly up to 28.7 µM. The essentials:
as §1

In another experiment the test system is CP194. Described as above. The note with it: P. falciparum in erythrocytes, SYBR Green DNA, 72 h; series mostly up to 28.7 µM. The method, boiled down:
as §1

The test system of a further experiment is CP201. Described as above. The note with it: P. falciparum in erythrocytes, SYBR Green DNA, 72 h; series mostly up to 28.7 µM. The method, boiled down:
as §1

For a further experiment, the system named is 3D7. The description is as above. Particulars: P. falciparum in erythrocytes, SYBR Green DNA, 72 h; series mostly up to 28.7 µM. The essentials:
as §1

The test system of another experiment is CP191. The experiment is described as above. The note with it: P. falciparum in erythrocytes, SYBR Green DNA, 72 h; series mostly up to 28.7 µM. The method, boiled down: as §1
The next experiment deals with 7G8. The experiment is described as above. The note with it: P. falciparum in erythrocytes, SYBR Green DNA, 72 h; series mostly up to 28.7 µM. The method, boiled down:
as §1

Where [4] appears, read: TFE3-RCC UOK109 viability, measured here: UOK109 Z-AUC.
The mark [5] stands for this setting: TFE3-RCC viability, measured here: UOK124 Z-AUC.
Setting [6] is: TFE3-RCC viability, measured here: UOK145 Z-AUC.
[7] abbreviates: measured here: PEO1 parental Z-AUC.

`COc1c(O)cc2c(c1O)[C@@H]1O[C@H](CO)[C@@H](O)[C@H](O)[C@H]1OC2=O`: the z-score was 0.427 in experiment [1] (setting [4]), 0.313 in experiment [1] (setting [5]) and -0.262 in [1] (setting [6]).
On to `COC1=C(OC)C(=O)C(CCCCCCCCCCO)=C(C)C1=O`, for which the Z-AUC is -0.864 (inactive) in experiment [2], -1.14 in [2] (setting [7]) and -0.303 in experiment [2] (measured here: PEO4 Z-AUC). Also, the activity, negative = inhibition in experiment [3] (parasite line A) is -28.8% (inactive); in experiment [3] (parasite line B), -11.7% (inactive). For the same compound, the Potency result in the experiment on AA1029, with AS120, with ATS189, in the experiment on ATS95, in the experiment with C2A and in the experiment on CP185 was “inactive” in each case. Also, the Potency result in the experiment on CP192, in the experiment with CP194 and in the experiment on CP201 was “inactive” throughout.
Turning to `CC(C)c1nc(CN(C)C(=O)N[C@H](C(=O)N[C@@H](Cc2ccccc2)C[C@H](O)[C@H](Cc2ccccc2)NC(=O)OCc2cncs2)C(C)C)cs1`, the z-score in experiment [1] (setting [4]) is -0.114; in experiment [1] (setting [5]), -0.388; in experiment [1] (setting [6]) it was 0.0556.
With `O=C1c2ccccc2-c2n[nH]c3cccc1c23`, the Z-AUC in experiment [2] is 0.0207 (inactive); in experiment [2] (setting [7]), -0.118; in experiment [2] (measured here: PEO4 Z-AUC), 0.208. Besides, the activity, negative = inhibition was -18.5% (inactive) in experiment [3] (parasite line A) and -1.75% (inactive) in experiment [3] (parasite line B). For the same compound, the Potency result in the experiment with 3D7, with AA1029, in the experiment with AS120, in the experiment on ATS189, in the experiment with ATS95 and in the experiment with C2A was “inactive” in each case. Further, the Potency result with CP185, with CP191, in the experiment on CP192, with CP194 and in the experiment with CP201 was “inactive” each time.
`CN(c1nccc(=O)[nH]1)C1CCN(c2nc3ccccc3n2Cc2ccc(F)cc2)CC1`: the activity, negative = inhibition is -22.1% (inactive) in [3] (parasite line A) and -10.5% (inactive) in experiment [3] (parasite line B). Further, the Potency entry with 3D7, with ATS189, in the experiment with C2A, in the experiment with CP185, with CP191 and with CP192 was “inactive” in each case. The Potency result in the experiment with CP201 was “inactive”. In the experiment on 7G8, the Potency is 11.2 µM (active).
With `CNC[C@H](O)c1ccc(O)c(O)c1`, the values for the Z-AUC in experiment [2], in experiment [2] (setting [7]) and in [2] (measured here: PEO4 Z-AUC) were 0.904 (inactive), 1.34 and 1.03, respectively. For the same compound, the results for the activity, negative = inhibition in experiment [3] (parasite line A) and in experiment [3] (parasite line B) were -8.23% (inactive) and 3.15% (inactive), respectively. In addition, the Potency entry in the experiment with 7G8, in the experiment with AA1029, in the experiment with AS120, with ATS189, in the experiment on ATS95 and in the experiment with C2A was “inactive” throughout. In addition, the Potency entry in the experiment on CP185, in the experiment on CP191, in the experiment on CP192, in the experiment on CP194 and in the experiment with CP201 was “inactive” each time.
On to `NS(=O)(=O)c1cc(C(=O)O)c(NCc2ccco2)cc1Cl`, for which the z-score is -0.035 in experiment [1] (setting [4]), -0.245 in [1] (setting [5]) and 0.387 in experiment [1] (setting [6]).
Consider `Cc1c(C(=O)NN2CCCCC2)nn(-c2ccc(Cl)cc2Cl)c1-c1ccc(Cl)cc1`, for which the results for the Z-AUC in experiment [2], in experiment [2] (setting [7]) and in experiment [2] (measured here: PEO4 Z-AUC) were -1.52 (inactive), -0.747 and -0.695, respectively. Further, the Potency was 11.2 µM (active) in experiment [3] (parasite line B); 12.6 µM (active) with 7G8; 12.6 µM (active) in the experiment with AS120; 11.2 µM (active) with CP191; 16.9 µM (active) with CP194.
As for `O=C(O)c1cccnc1Nc1cccc(C(F)(F)F)c1`, the results for the z-score in experiment [1] (setting [4]), in experiment [1] (setting [5]) and in experiment [1] (setting [6]) were 0.327, 0.739 and 0.463, respectively. Also, the values for the activity, negative = inhibition in [3] (parasite line A) and in experiment [3] (parasite line B) were 8.39% (inactive) and 13.5% (inactive), respectively. For the same compound, the Potency result with 3D7, in the experiment with 7G8, in the experiment on AA1029, in the experiment on AS120, in the experiment on ATS189 and with ATS95 was “inactive” throughout. Moreover, the Potency result in the experiment with C2A, with CP185, with CP191, in the experiment on CP192, in the experiment on CP194 and with CP201 was “inactive” each time.
Regarding `CC(S)C(=O)NCC(=O)O` (centres undefined), the Z-AUC in [2] is -0.465 (inactive); in experiment [2] (setting [7]) it was 0.365; in experiment [2] (measured here: PEO4 Z-AUC), 0.0416. Also, the activity, negative = inhibition in experiment [3] (parasite line A) is 5.37% (inactive); in [3] (parasite line B), 13.7% (inactive). Besides, the Potency result in the experiment with 3D7, in the experiment with AA1029, with AS120, in the experiment with ATS189, in the experiment with ATS95 and in the experiment on C2A was “inactive” each time. The Potency result in the experiment with CP185, in the experiment on CP191, with CP192, in the experiment on CP194 and in the experiment with CP201 was “inactive” throughout.
For `CCCCC(CC)COC(=O)C(C#N)=C(c1ccccc1)c1ccccc1` (centres undefined), the Z-AUC in [2] is 0.188 (inactive); in experiment [2] (setting [7]), -0.152; in [2] (measured here: PEO4 Z-AUC) it was 0.0622. The Potency in [3] (parasite line A) is 11.2 µM (active); in the experiment with 7G8, 10 µM (active). Also, the Potency result in the experiment with C2A, in the experiment on CP192 and in the experiment with CP201 was “inactive” each time.
On to `CC1=C(C(=O)O)N2C(=O)[C@@H](NC(=O)[C@H](N)C3=CCC=CC3)[C@H]2SC1`, for which the figures for the z-score in experiment [1] (setting [4]), in [1] (setting [5]) and in experiment [1] (setting [6]) were 1.56, 0.465 and 0.657, respectively.
Take `CN(C)CCc1c[nH]c2ccc(Cn3cncn3)cc12`: the z-score in experiment [1] (setting [4]) came out at 0.0634; in [1] (setting [5]) it was 0.723; in [1] (setting [6]), 0.764. Further, the figures for the activity, negative = inhibition in experiment [3] (parasite line A) and in experiment [3] (parasite line B) were 15.9% (inactive) and -0.428% (inactive), respectively. For the same compound, the Potency result in the experiment with 3D7, in the experiment on 7G8, in the experiment on AA1029, in the experiment on AS120, in the experiment on ATS189 and in the experiment on ATS95 was “inactive” each time. The Potency entry in the experiment on C2A, in the experiment with CP185, in the experiment on CP191, in the experiment on CP192, with CP194 and in the experiment with CP201 was “inactive” in each case.
